Test results as given in PubChem BioAssay (NCATS).
Values without a mark were called inactive. Results filed as inconclusive are left out. Activity calls are given as the source filed them. Unless noted, the call rests on the fitted dose curve; in most records, active means well fitted curve in either direction with a large enough effect (not every such curve was filed as active); inconclusive means small, poorly fitted or top-dose-only effect, or another doubt; inactive means flat fitted curve, though single readings scatter.

Legend:
[1] = molecular target: Lysosomal acid glucosylceramidase (Homo sapiens) (UniProt P04062); assay: Glucocerebrosidase-p2 (AID 348; in the data active means potency below about 10 µM; further: potency means the concentration at half of the fitted maximal effect); conditions: purified GBA, blue fluorogenic substrate, 40 min
Chain of Lysosomal acid glucosylceramidase (Homo sapiens) (P04062 whole entry, looked up): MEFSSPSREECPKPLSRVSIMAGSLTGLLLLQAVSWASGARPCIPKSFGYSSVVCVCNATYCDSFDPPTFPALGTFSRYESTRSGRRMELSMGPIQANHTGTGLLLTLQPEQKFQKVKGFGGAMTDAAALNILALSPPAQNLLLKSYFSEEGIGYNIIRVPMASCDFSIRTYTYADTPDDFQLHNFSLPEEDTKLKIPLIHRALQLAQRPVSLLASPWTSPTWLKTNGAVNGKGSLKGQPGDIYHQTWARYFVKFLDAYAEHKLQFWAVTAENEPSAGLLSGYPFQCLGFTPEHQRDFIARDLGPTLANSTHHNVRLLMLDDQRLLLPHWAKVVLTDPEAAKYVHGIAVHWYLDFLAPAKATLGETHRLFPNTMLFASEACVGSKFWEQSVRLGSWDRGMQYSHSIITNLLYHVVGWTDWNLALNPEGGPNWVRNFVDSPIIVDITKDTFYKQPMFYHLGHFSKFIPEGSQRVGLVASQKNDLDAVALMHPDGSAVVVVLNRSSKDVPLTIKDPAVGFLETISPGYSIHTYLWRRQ
In short: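 Normal human glucocerebrosidase (0.2 nM) with blue fluorogenic substrate (80 uM final) in citrate/phosphate pH 5.9 with 10mM sodium taurocholate, 0.01% tween-20; 40 min RT, NaOH/glycine stop; fluorescence Ex 365/Em 440; AC50 from a titration from 0.6 nM upwards.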

[2] = AP1 Signaling Pathway (AID 357); conditions: ME-180 AP-1-bla reporter, EGF-induced, beta-lactamase ratio, 5 h; at 7.69 µM (top of the series) unless noted;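 further: ME-180 reporter cells stimulated with EGF at its EC50 level; on the % scale 0 is the no-effect control and ±100 the full control effect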
In short: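 Beta-lactamase reporter under AP-1 response element, ME-180 background. Stimulus: EC50 EGF. Compound exposure 5 h, 37 °C. Detection: CCF4, 2.5 h RT, 460/530 nm. Values: AC50 from titration.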

[3] = molecular target: Cytochrome P450 1A2 (Homo sapiens) (UniProt P05177); assay: p450-cyp1a2 (AID 410; calls by dose curve; further: potency means the concentration at half of the fitted maximal effect;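 on activity change, negative = inhibition: -100% = full effect of reference inhibitor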); conditions: recombinant CYP1A2, luciferin-ME demethylation, luminescence; series mostly up to 11.4 µM
Chain of Cytochrome P450 1A2 (Homo sapiens) (P05177 whole entry, looked up): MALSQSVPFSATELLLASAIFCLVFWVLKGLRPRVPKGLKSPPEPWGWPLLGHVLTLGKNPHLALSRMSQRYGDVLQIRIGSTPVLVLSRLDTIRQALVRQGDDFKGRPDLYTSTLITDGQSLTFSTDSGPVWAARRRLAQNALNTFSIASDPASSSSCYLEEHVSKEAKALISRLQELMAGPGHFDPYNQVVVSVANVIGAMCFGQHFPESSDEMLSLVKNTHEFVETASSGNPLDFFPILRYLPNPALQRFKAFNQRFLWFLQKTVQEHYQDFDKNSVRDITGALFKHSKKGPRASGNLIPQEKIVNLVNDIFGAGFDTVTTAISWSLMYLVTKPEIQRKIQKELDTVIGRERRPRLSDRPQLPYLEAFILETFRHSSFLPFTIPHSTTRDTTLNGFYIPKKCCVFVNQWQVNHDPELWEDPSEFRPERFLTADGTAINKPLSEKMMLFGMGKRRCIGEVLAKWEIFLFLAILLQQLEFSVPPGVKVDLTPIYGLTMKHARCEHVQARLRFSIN
In short: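 Luminescent demethylation readout: Luciferin-ME (100uM, equal to Km) turned over by 20nM CYP1A2 for 60 min at room temperature after NADPH regeneration addition, following 10 min compound preincubation. Normalization used 57 uM furafylline as full inhibition.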

[4] = NFAT Signaling Pathway (AID 444); conditions: Jurkat NFAT-bla M1, carbachol, beta-lactamase ratio, 5 h; at 7.69 µM (top of the series) unless noted;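 further: carbachol stimulus at about its EC50 of 1 µM final; on the % scale 0 is the no-effect control and ±100 the full control effect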
In short: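 Jurkat cells carrying an NFAT-driven β-lactamase reporter and co-transfected muscarinic M1 receptor were treated with compound plus carbachol (1 uM final, an EC50 level) for 5 h at 37 °C. CCF4 loading followed for 1 h at RT; 460/530 nm ratio gave %activity.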

[5] = Stat Signaling Pathway (AID 446); conditions: ME-180 SIE beta-lactamase reporter, IL-6 stimulated, 5 h; at 7.69 µM (top of the series) unless noted;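 further: ME-180 cervical cancer cells given 40 pM IL-6 alongside compound; SIE-controlled beta-lactamase reporter measured as 460/530 nm FRET emission ratio; on the % scale 0 is the no-effect control and ±100 the full control effect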
In short: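 Emission at 460 and 530 nm (excitation 405 nm) reports SIE-controlled beta-lactamase in ME-180 cells. Cells received compound with 40 pM IL-6 for 5 hrs at 37 C; data scaled between 300 pM IL-6 and 125 nM JAK-inhibitor controls.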

[6] = molecular target: Glucocorticoid receptor (Homo sapiens) (UniProt P04150); assay: GR-GFP Redistribution (AID 450;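 active means compounds whose dose series gives a full or clear partial fitted curve of increased nuclear translocation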; further: potency means the concentration at half of the fitted maximal effect); conditions: U2OS GR-GFP nuclear translocation, laser cytometry, 2 h
Chain of Glucocorticoid receptor (Homo sapiens) (P04150 whole entry, looked up, the tested form may be a part): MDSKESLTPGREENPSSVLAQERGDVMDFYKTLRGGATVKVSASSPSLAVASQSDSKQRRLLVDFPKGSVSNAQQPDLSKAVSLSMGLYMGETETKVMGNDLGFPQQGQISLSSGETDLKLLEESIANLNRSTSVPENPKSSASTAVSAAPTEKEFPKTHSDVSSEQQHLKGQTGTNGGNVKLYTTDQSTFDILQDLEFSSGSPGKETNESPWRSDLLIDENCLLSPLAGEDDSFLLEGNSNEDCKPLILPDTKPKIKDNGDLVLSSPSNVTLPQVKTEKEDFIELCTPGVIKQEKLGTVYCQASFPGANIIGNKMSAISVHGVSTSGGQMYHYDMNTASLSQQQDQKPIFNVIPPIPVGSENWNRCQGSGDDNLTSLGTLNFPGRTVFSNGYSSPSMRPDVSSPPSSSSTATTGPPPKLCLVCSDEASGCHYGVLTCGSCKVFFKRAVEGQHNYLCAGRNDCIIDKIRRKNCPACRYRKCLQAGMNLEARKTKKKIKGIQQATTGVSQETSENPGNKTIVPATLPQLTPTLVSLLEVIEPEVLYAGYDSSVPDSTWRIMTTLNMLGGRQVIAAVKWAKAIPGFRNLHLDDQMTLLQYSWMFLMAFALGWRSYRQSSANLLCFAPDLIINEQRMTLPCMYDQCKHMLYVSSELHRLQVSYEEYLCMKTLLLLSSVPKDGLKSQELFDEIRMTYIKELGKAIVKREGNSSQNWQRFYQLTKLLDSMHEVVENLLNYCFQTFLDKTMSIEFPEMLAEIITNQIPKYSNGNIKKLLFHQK

[7] = molecular target: Glucocorticoid receptor (Homo sapiens) (UniProt P04150); assay: GR-EFC Redistribution (AID 451; calls by dose curve; further: potency means the concentration at half of the fitted maximal effect); conditions: CHO-K1 GR-EFC translocation, beta-gal luminescence, 2 h
In short: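 CHO-K1 cells stably expressing nuclear-localized β-gal enzyme acceptor and GR fused C-terminally to the enzyme donor fragment; ligand-driven nuclear translocation restores β-gal by complementation. Compounds titrated up to 46 uM final, 2 h at 37 °C; luminescence read.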

[8] = molecular target: Mitogen-activated protein kinase 10 (Mus musculus) (UniProt Q61831); assay: JNK3 AlphaScreen Assay (AID 530); conditions: JNK3 lysate, c-Jun phosphorylation; series mostly up to 11.4 µM;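 further: kinase came from lysate of stimulated human HepG2 cells; signal reports phosphorylation of biotinylated GST-cJun 1-79 at Ser73 with 10 µM ATP; on the % scale 0 is the no-effect control and ±100 the full control effect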
In short: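 Phosphorylation of biotinylated GST-cJun(1-79) at Ser73 is measured by AlphaScreen proximity luminescence. Enzyme is JNK3 in HepG2 lysates activated with interleukin-1beta and tumor necrosis factor alpha; ATP is 10 uM final.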

[9] = molecular target: 3',5'-cyclic-AMP phosphodiesterase 4B (Homo sapiens) (UniProt Q07343); assay: qHTS Assay for Inhibitors of PDE-IV (AID 607; active means well fitted activation curve with a large enough effect in the main read-out, with a control signal flat, not every such curve was filed as active; further: % of control where 0% means no effect); conditions: HEK293 ACTOne CNG channel cells, membrane potential fluorescence; series mostly up to 22.9 µM
Chain of 3',5'-cyclic-AMP phosphodiesterase 4B (Homo sapiens) (Q07343 whole entry, looked up): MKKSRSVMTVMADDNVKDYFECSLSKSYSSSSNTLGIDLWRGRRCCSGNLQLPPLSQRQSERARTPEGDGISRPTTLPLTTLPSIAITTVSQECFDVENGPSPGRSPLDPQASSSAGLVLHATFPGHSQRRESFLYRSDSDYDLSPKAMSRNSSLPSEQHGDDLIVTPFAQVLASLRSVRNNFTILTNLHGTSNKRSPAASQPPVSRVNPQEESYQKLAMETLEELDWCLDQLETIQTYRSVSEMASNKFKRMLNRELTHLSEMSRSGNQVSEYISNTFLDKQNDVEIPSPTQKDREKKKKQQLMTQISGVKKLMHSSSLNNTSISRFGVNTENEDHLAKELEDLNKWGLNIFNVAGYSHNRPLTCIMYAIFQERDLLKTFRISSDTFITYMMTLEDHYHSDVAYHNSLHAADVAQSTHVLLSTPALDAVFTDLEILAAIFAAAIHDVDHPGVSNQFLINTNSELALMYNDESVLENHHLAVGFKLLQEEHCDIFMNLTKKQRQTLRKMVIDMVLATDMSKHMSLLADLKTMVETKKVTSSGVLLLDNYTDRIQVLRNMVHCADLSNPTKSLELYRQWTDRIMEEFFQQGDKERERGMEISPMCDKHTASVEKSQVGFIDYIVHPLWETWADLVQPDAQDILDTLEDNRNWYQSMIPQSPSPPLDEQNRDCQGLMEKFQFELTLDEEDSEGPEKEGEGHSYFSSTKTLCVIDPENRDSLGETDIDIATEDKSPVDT
In short: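 The readout is membrane depolarisation from a cAMP-sensing CNG channel, detected with a potential dye at ex 535/em 590. Cells were HEK293-derived (endogenous PDE-IV) at 1000 cells/well, titrated up to 22.9 uM final.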

[10] = molecular target: Cytochrome P450 3A4 (Homo sapiens) (UniProt P08684); assay: qHTS Assay for Activators of Cytochrome P450 3A4 (AID 885; active means well fitted curve in the direction sought with a large enough effect; an effect the other way counts as inactive or inconclusive; further: nearly all actives have a fitted effect of over 65% in size); conditions: recombinant CYP3A4, Luciferin-PPXE luminescence, 60 min; series mostly up to 11.4 µM
Chain of Cytochrome P450 3A4 (Homo sapiens) (P08684 whole entry, looked up): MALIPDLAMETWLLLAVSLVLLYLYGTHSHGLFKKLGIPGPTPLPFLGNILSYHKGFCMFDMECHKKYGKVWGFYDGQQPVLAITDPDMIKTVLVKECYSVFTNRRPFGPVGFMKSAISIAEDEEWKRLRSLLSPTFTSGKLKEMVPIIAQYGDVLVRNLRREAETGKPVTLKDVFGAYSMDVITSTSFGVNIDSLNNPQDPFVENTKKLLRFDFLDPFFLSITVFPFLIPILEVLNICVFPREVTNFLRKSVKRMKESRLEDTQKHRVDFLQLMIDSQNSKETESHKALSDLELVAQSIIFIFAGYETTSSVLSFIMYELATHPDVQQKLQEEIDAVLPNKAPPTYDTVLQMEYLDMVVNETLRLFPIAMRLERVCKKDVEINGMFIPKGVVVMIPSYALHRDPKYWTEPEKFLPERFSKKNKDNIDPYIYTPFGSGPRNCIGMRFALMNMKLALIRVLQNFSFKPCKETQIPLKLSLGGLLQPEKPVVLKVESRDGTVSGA
In short: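 Activators are scored by enhanced luminescence from CYP3A4 conversion of luciferin-PPXE (25uM, equal to KM) to luciferin, after 60 min at RT with an NADPH-regenerating system.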

[11] = molecular target: Cytochrome P450 2C19 (Homo sapiens) (UniProt P33261); assay: qHTS Assay for Inhibitors and Substrates of Cytochrome P450 2C19 (AID 899; active means well fitted curve in the direction sought with a large enough effect; an effect the other way counts as inactive or inconclusive; further: nearly all actives have a fitted effect of over 60% in size; further: potency means the concentration at half of the fitted maximal effect); conditions: recombinant CYP2C19, luciferin-H EGE luminescence; series mostly up to 11.4 µM
Chain of Cytochrome P450 2C19 (Homo sapiens) (P33261 whole entry, looked up): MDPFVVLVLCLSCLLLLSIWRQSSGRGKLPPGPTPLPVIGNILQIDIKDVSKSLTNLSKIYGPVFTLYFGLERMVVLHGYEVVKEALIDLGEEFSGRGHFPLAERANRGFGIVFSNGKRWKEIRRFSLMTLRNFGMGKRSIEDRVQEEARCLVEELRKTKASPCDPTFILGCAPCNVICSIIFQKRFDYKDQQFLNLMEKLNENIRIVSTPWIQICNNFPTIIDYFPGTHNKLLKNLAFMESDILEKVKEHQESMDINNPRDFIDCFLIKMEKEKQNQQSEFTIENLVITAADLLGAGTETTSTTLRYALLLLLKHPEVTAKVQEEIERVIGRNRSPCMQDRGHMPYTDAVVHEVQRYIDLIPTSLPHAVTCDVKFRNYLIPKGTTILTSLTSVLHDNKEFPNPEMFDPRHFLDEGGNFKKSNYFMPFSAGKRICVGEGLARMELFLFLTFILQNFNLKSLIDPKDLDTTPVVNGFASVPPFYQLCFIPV
In short: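 NADPH-dependent conversion of Luciferin-H EGE (10uM, at KM) by 5nM enzyme in 50mM KPO4, 60 min at 37C following 10 min compound preincubation. Stopped with luciferin detection buffer; luminescence read after 20 min.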

[12] = molecular target: Cytochrome P450 2D6 (Homo sapiens) (UniProt P10635); assay: qHTS Assay for Inhibitors and Substrates of Cytochrome P450 2D6 (AID 891; active means well fitted curve in the direction sought with a large enough effect; an effect the other way counts as inactive or inconclusive; further: nearly all actives have a fitted effect of over 60% in size; further: potency means the concentration at half of the fitted maximal effect); conditions: recombinant CYP2D6, luciferin-ME EGE luminescence; series mostly up to 11.4 µM
Chain of Cytochrome P450 2D6 (Homo sapiens) (P10635 whole entry, looked up): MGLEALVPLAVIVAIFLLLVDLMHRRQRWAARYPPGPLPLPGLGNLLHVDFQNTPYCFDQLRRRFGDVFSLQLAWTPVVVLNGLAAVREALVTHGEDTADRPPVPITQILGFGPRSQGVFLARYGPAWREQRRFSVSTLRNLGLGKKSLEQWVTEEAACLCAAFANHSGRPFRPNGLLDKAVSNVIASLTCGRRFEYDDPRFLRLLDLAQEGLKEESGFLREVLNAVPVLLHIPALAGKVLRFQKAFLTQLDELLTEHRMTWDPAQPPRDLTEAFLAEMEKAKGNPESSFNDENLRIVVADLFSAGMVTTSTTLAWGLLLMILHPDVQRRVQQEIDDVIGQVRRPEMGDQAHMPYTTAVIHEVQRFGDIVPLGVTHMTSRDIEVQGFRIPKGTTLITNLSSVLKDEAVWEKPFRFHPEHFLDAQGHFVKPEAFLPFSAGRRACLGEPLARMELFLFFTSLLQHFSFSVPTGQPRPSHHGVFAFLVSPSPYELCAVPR
In short: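 Luminescent read-out of luciferin formed by 5 nM human CYP2D6 demethylating 30 uM Luciferin-ME EGE (Km level) over 60 min at room temperature after NADPH regeneration addition. Data normalized to full inhibition by 1.43 uM quinidine.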

[13] = qHTS Assay for Identification of Small Molecule Agonists for Hypoxia Response Element Signaling Pathway (AID 914; active means well fitted activation curve with a large enough effect in the signal ratio, with a control signal flat, not every such curve was filed as active; the % refers to the signal ratio; further: % of control where 0% means no effect); conditions: ME-180 (cervical carcinoma) HRE-bla reporter, beta-lactamase ratio, CoCl2, 17 h; activation: active compounds read high
In short: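 Compounds in a titration series were added to ME-180 reporter cells alongside an EC50 level of CoCl2. After 17 hours, beta-lactamase activity was read as the 460nm/530nm emission ratio of CCF4, giving AC50 values.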

| Compound | Potency [1] | activity change, negative = inhibition [2] | Potency [3] | activity change, negative = inhibition [4] | activity, negative = inhibition [5] | Potency [6] | Potency [7] | Potency [8] | Potency [9] | Potency [10] | Potency [11] | Potency [12] | activity change, negative = inhibition [3] | activation [13] |
| --- | --- | --- | --- | --- | --- | --- | --- | --- | --- | --- | --- | --- | --- | --- |
| C(/C=C\c1ccccc1)=Nc1ccc2c(c1)Cc1ccccc1-2 | > 11.4 µM | -2.87% | 0.398 µM (active) | -3.9% | 7.01% | > 46 µM | > 9.22 µM | inactive | inactive | inactive | 3.98 µM (active) |  |  |  |
| OCCN(CO)CO | > 11.4 µM | 6.19% | inactive | 13.5% | 7.15% | > 46 µM | > 9.22 µM | inactive | inactive |  |  | inactive |  |  |
| O=C(O)[C@@H]1[C@@H](C(=O)O)[C@]23C[C@@]2(C(=O)O)[C@]2(C(=O)O)CCC3=C3CCCC312 | > 11.4 µM | 10.3% | 2.51 µM (active) | 0.691% | -2.48% | > 46 µM | > 9.22 µM | inactive | inactive |  |  | inactive |  |  |
| N=C(N)SCc1ccc(Cl)cc1Cl (tested in a mixture with another compound) | > 11.4 µM | 23.5% | 3.98 µM (active) | -21.9% | -9.66% | > 46 µM | > 9.22 µM | inactive | inactive |  |  | 3.16 µM (active) |  |  |
| O=C(O)c1nn(-c2ccccc2-c2n[nH]c(=O)[nH]c2=O)c(=O)[nH]c1=O | > 11.4 µM | 1.66% | inactive | 18.8% | 6.32% | > 46 µM | > 9.22 µM | inactive | inactive |  |  | inactive |  |  |
| CN1CCN(c2ccncc2S(=O)(=O)N2CCN(C)CC2)CC1 | > 11.4 µM | 5.65% |  | -16.5% | 8.15% | > 46 µM | > 9.22 µM | inactive | inactive | inactive |  |  | -7.4% [at 2.29 µM] | 7.59% |
| CC(C)C(O)(C(C)C)C(C)C | > 11.4 µM | 7.29% | inactive | 3.44% | 13.2% | > 46 µM | > 9.22 µM | inactive | inactive |  | inactive |  |  |  |
| Cn1c(=O)c2c(nc(NCCNc3nc4c(c(=O)n(C)c(=O)n4C)n3C)n2C)n(C)c1=O | > 11.4 µM | 4.17% | inactive | 8.54% | 14.6% | > 46 µM | > 9.22 µM | inactive | inactive |  | inactive |  |  |  |
